# Only a sample is shown.
# aSyn UTR act: Activators via SNCA 5'UTR binding, MLPCN; activity score, % (tested at 7.5 µM), hits read low; actives 7.1% (n = 300,000); alpha-synuclein 5'UTR reporter, activators screen; in the data active = activity score below about -60%
# * marks the source's active call; other numbers are inactive results.
SMILES,aSyn UTR act
O=C(NNC(=S)Nc1ccccc1)c1cccc(Br)c1,-95*
CCOC(=O)c1nn(-c2ccc(C)cc2)cc1C(=O)c1ccccc1,-120*
Cc1ccc(-n2c(C)cc(C(=O)COc3cccnc3[N+](=O)[O-])c2C)cc1,64
O=C(Nc1ccccc1)c1ccc(-c2ccc(F)cc2)s1,-206*
Fc1cccc(/C=N/Nc2ccccn2)c1,-277*
N/C(=N\O)c1ccc(NC(=O)c2ccc(Br)o2)cc1,-67*
CCOc1cc2nc(-c3ccc(OC)c(OC)c3)nc(NCCCN3CCOCC3)c2cc1OC,-65*
CC1CC(C)CN(C(=O)/C=C/c2ccc([N+](=O)[O-])s2)C1 (configuration not stated),-97*
CC(C)Oc1ccc(C(=O)Nc2cccc3cccnc23)cc1,-136*
OCCn1c(-c2ccc3c(c2)OCO3)csc1=Nc1ccccc1,-97*
O=C(CCS(=O)(=O)c1ccccc1)Nc1ccc(-c2nc3ccccc3s2)c(O)c1,-93*
COC1=C(Nc2ccc(O)cc2)C(=O)c2ccccc2C1=O,-110*
CC(=O)Nc1ccc(-c2nnc(SCC(=O)c3ccc4c(c3)Cc3ccccc3-4)n2C)cc1,-62*
O=C(c1c(Cl)nc2sccn12)N(C(=O)c1c(Cl)nc2sccn12)c1ccc(Cl)cn1,-196*
CCCc1nnc(NC(=O)c2ccc([N+](=O)[O-])cc2)s1,-67*
CCOC(=O)c1ccc2nc(NC(C)=O)sc2c1,-126*
O=C(Nc1ccc(-c2noc(CCc3ccccc3)n2)cc1)c1cccnc1,-67*
Cc1nn(-c2ccc(N3CCCCC3)nn2)c(C)c1CCC(=O)Nc1ccc(F)c(F)c1,-66*
Cc1sc2ncnc(SCC(=O)c3cccs3)c2c1C,-73*
O=C(Nc1ccccc1)Nc1csc2ccccc12,-165*
Cc1cc(NC(=O)c2ccccc2)ncc1NC(=O)c1ccco1,-115*
COc1ccc(CC2(CO)COc3ccccc3C2=O)cc1 (configuration not stated),-64*
COc1cccc(C(=O)N=c2sc3cc(S(C)(=O)=O)ccc3n2C)c1,-127*
COc1cccc(-c2nnc(SCc3cccnc3)o2)c1,-164*
O=C(/C=C/c1cccs1)N1CCCCC1,-92*
SMILES,aSyn UTR act
Cc1sc2ncnc(N/N=C/c3ccccc3O)c2c1C,106
Cc1cc(C(=O)NC2CCCCCCC2)ccc1[N+](=O)[O-],-141*
O=C(/C=C/Nc1ccccc1)c1ccc(Oc2ncccn2)cc1,-244*
O=C(Nc1ccccc1)c1ccn[nH]1,-191*
Cc1cccc(-c2noc(-c3ccno3)n2)c1,-121*
CC(C)(O)c1cc(=O)sc2nc3ccccc3n12,-103*
Nc1ccc(OCCc2ccccc2)cc1,-76*
Cc1cc(SCC(=O)N/N=C/c2ccc(O)cc2O)c(C)cc1Br,78
CCN(CC)S(=O)(=O)c1cccc(C(=O)N/N=C(\C)c2ccc(O)cc2O)c1,111
CCOc1ccc(C(=O)Nc2ccc(N3CCN(C)CC3)cc2)cc1Br,-75*
Cc1cc(C(=O)CSc2ccc3c(c2)OCCO3)c(C)n1C1CC1,-126*
O=C(c1cc2ccccc2oc1=O)N(Cc1ccccc1F)C1CCS(=O)(=O)C1 (configuration not stated),-95*
COc1ccc(C)c2sc(NC(=O)C3=COCCO3)nc12,-77*
CCCCCCCCCn1c2c(c(=N)c3c1CCC3)CCCC2,90
CCn1c(-c2ccc(-c3ccccc3)cc2)c[nH]c1=S,-65*
Cc1c(C(=O)Nc2cc(F)cc(F)c2)cnn1-c1ccccc1,-187*
O=S1(=O)N=C(Nc2ccc(N3CCOCC3)c(Cl)c2)c2ccccc21,-193*
Cc1ccc(COn2c(-c3ccc(Cl)cc3)nc3ccc([N+](=O)[O-])cc32)cc1,-198*
O=C(Nc1ccccc1Br)c1ccc(OC(=S)N2CCOCC2)cc1,-192*
O=C(Nc1ccc2nc(-c3ccccn3)[nH]c2c1)C1CCCCC1,-144*
Cn1ccsc1=NC(=O)c1cccc(OC(F)F)c1,-128*
Cc1ccccc1NC(=S)Nc1ccc2cn[nH]c2c1,-104*
C/C(=N/Nc1ccccc1[N+](=O)[O-])c1ccc(C)c([N+](=O)[O-])c1,-166*
Clc1ccccc1-c1nnc(-c2ccc3c(c2)OCO3)o1,-82*
O=C(NNC(=O)c1cc2ccccc2oc1=O)c1ccccc1,-108*
SMILES,aSyn UTR act
CN(C)c1ccc(N=Nc2ccc(S(N)(=O)=O)cc2)cc1,-96*
O=C(Nc1cnc2sc3c(n2c1=O)CCCC3)c1ccc(F)cc1,-105*
O=C(NC(=S)Nc1ccccc1)c1ccc(-c2ccccc2)cc1,-102*
Cc1ccc(C(=O)N2CCN(c3ccc(NC(=S)NC(=O)c4cccs4)cc3)CC2)cc1,52
Cn1c(-c2ccc(-c3ccccc3)cc2)c[nH]c1=S,-173*
Cc1ccc(NC(=O)c2cccc3cccnc23)cc1,-91*
O=c1sc2ccccc2n1CCOc1ccccc1,-133*
COc1cccc(C(=O)Nc2nnc(C3CCCO3)s2)c1 (configuration not stated),-99*
CCOC(=O)CNC(=O)CSc1nnc(NC(=O)c2ccc(C)cc2)s1,74
COc1cc(C2Nc3ccccc3C(=O)N2c2ccc(Cl)cc2)c(Cl)cc1OCC(=O)O (configuration not stated),-137*
Cc1ccc(Cn2ncn(-c3ccccc3)c2=O)cc1,-74*
Cc1nn(-c2ccccc2)c2sc(C(=O)N(CC(=O)NC3CCCC3)Cc3ccco3)cc12,-67*
O=C(CSc1nnc(-c2cccnc2)o1)Nc1cccc(F)c1,-86*
COc1ccc(-c2cc(O)cc(O)c2)cc1,-143*
CCc1nnc(NC(=O)/C=C/c2ccco2)s1,-501*
O=C(NCc1ccc(Cl)cc1)c1cnn2ccccc12,-142*
COc1ccc2cc(CCC(C)=O)ccc2c1,-126*
Cc1cccc(-c2nc3cc([N+](=O)[O-])ccc3o2)c1,-130*
O=C(Nc1nc(-c2ccccc2)cs1)c1ccccc1NS(=O)(=O)c1ccc(F)cc1,63
Cc1ccc(C)c(OCc2nc3ccccc3[nH]2)c1,-113*
COc1ccccc1Nc1ncnc2c1cnn2-c1cccc(C)c1,-84*
CCC(=O)Nc1ccc(NC(=S)NC(=O)/C=C/c2ccccc2)cc1,-62*
CCOc1ccc2c(c1)S/C(=C\c1cccs1)C(=O)N2,-134*
O=C(c1ccco1)n1nc(-c2ccccc2)nc1SCc1ccccc1,-112*
Cc1c(C)c(C)c2[nH]c(-c3ccc4c(c3)OCO4)nc2c1C,-76*
SMILES,aSyn UTR act
Cc1nnsc1C(=O)NNc1ccc(C(C)C)cc1,-99*
Cc1ccc2nc(-c3ccc(-c4cccc(Cl)c4)cc3)c(NCc3ccccc3)n2c1,-68*
O=C(/C=C/c1ccc(F)cc1)Nc1nc2ccccc2[nH]1,-129*
Cc1ccc(C(=O)Nc2ncc(Cc3ccc(F)cc3)s2)o1,-107*
COCCN1Cc2cccc(C(=O)Nc3cccc(-c4nc5ccccc5[nH]4)c3)c2C1=O,-80*
COc1ccc(NC(=S)Nc2ccc(N)c([N+](=O)[O-])c2)cc1,-145*
Cc1nc(SCc2ccccc2)nc2c1CCC2,-115*
Cc1nc2ccccc2c(=O)n1/N=C/c1c(O)ccc2oc3c(c12)CCCC3,86
CC(C)(C)n1ncc2c(=O)n(CC(=O)NCc3ccco3)cnc21,-93*
COc1ccc(NC(C)C(=O)N/N=C/c2ccccc2OCc2ccc(Br)cc2)cc1 (configuration not stated),-77*
Cc1ccccc1-c1noc(C2CCCCC2)n1,-71*
O=C(CCc1ccccc1)Nc1ccccc1F,-135*
COc1cccc(NC(=O)c2ccc(C(=O)c3ccccc3)o2)c1,-147*
COc1ccc(C(=O)Nc2scc(-c3ccc(Cl)cc3Cl)c2C(N)=O)cc1,-237*
O=C(c1ccc(Br)cc1)c1coc2ccc(O)cc12,-92*
Clc1ccc(-c2nnc(-c3ccccc3)c(N3CCSCC3)n2)cc1,-62*
N#C/C(=N\Nc1cccc2ccccc12)c1nnc2n1CCCCC2,-71*

# High-throughput results deposited in PubChem BioAssay by Broad Institute.
